The values that follow come from the antibiotic and cytotoxicity screens of Wong et al. (2023).

Each structure is given as a SMILES string. The campaign covered roughly 39,000 compounds. About 1,500 (3.8%) were called active. What follows is part of a selection rich in actives, with near analogues and random picks from the rest.

The subject of the experiment is HSkMC (human skeletal muscle cells). Briefly: cytotoxicity call (relative viability < 0.9). Particulars: 10 µM.
For `O=C(C[C@@H]1C=C[C@@H](NS(=O)(=O)c2ccccc2F)[C@@H](CO)O1)NCCCN1CCOCC1`, the cytotoxicity call was “inactive”. Under `CN(C)CC(=O)N[C@@H]1CC[C@@H](CC(=O)NCCN2CCCCC2)O[C@H]1CO` stands “inactive”; under `C=CC[C@@H](CC(=O)N(CCO)Cc1ccccc1)C(=O)NC[C@H](OC(=O)[C@@H](CC=C)Cc1ccc(F)cc1)c1ccccc1`, “active”. Under `Cc1ccc(S(=O)(=O)N(C)C[C@H]2OCCCC[C@H](C)Oc3ccc(NC(=O)Nc4ccc(C(F)(F)F)cc4)cc3C(=O)N([C@H](C)CO)C[C@H]2C)cc1` stands “inactive”; under `C[C@@H]1CCCCO[C@H](CN(C)Cc2ccccc2)[C@@H](C)CN([C@@H](C)CO)C(=O)c2cc(NC(=O)NC3CCCCC3)ccc2O1`, “inactive”. With `C[C@@H]1CCCCO[C@H](CN(C)C(=O)Nc2ccc3c(c2)OCO3)[C@@H](C)CN([C@H](C)CO)C(=O)c2cc(NC(=O)CCC(F)(F)F)ccc2O1`, the cytotoxicity call is “inactive”. Next, `CN1CCC(=C2c3ccccc3Sc3ccccc32)CC1.O=C(O)C=CC(=O)O`: “inactive”; `C[C@@H]1CCCCO[C@H](CN(C)Cc2ccc(C(=O)O)cc2)[C@H](C)CN([C@@H](C)CO)C(=O)c2cc(NC(=O)Cc3ccccc3)ccc2O1`: “inactive”. Under `C[C@@H]1CN([C@@H](C)CO)C(=O)c2cccc(NS(=O)(=O)c3ccc(Cl)cc3)c2O[C@@H]1CN(C)C(=O)Nc1ccc(C(F)(F)F)cc1` stands “active”; under `COCC(=O)Nc1ccc2c(c1)C(=O)N(C)C[C@@H](OC)[C@@H](C)CN(C(=O)Cc1cccnc1)[C@H](C)CO2`, “inactive”; under `O=C(O)CN(CC(=O)O)Cc1cc2c(-c3ccccc3C(=O)O)c3cc(CN(CC(=O)O)CC(=O)O)c(=O)cc-3oc2cc1O`, “inactive”. Next, `CCOC(=O)[C@H]1C/C=C/C[C@H](C(=O)OCC)C(=O)O[C@H]2[C@@H](OC)O[C@H](CO)[C@@H](OC(=O)Nc3ccc(Br)cc3)[C@@H]2OC1=O`: “active”; `C[C@@H]1CN([C@@H](C)CO)C(=O)c2c(c3ccccc3n2C)-c2ccccc2CO[C@H]1CN(C)Cc1cccc(C(F)(F)F)c1`: “inactive”; `CC(C)(N)C(=O)N[C@H](COCc1ccccc1)C(=O)N1CCC2(CC1)CN(S(C)(=O)=O)c1ccccc12`: “active”.

As to `C[C@@H]1CN([C@@H](C)CO)C(=O)c2cc(NC(=O)Nc3ccc(C(F)(F)F)cc3)ccc2O[C@H]1CN(C)Cc1ccc(C(=O)Nc2ccccc2N)cc1`, the cytotoxicity call is “inactive”. On to `C[C@H](CO)N1C[C@H](C)[C@H](CN(C)Cc2ccccc2)Oc2ccc(NS(=O)(=O)c3cn(C)cn3)cc2CC1=O`, for which the cytotoxicity call is “inactive”. For `CN(C)CC(=O)OCC(O)C(O)C(O)C(O)C(=O)[O-].[Na+]` (stereo not given), the cytotoxicity call was “inactive”. For `C[C@@H]1CN([C@H](C)CO)C(=O)c2cc(NC(=O)Nc3ccc(F)cc3)ccc2O[C@@H]1CN(C)Cc1ccc(Oc2ccccc2)cc1`, the cytotoxicity call is “active”. Next, `COc1ccc(CN(C)C[C@H]2Oc3c(NS(C)(=O)=O)cccc3C(=O)N([C@H](C)CO)C[C@H]2C)cc1`: “inactive”. Next, `Cc1noc(C)c1S(=O)(=O)Nc1ccc2c(c1)C(=O)N([C@H](C)CO)C[C@H](C)[C@H](CN(C)C(=O)Nc1ccc(C(F)(F)F)cc1)OCCCC[C@H](C)O2`: “active”.
